# TIM10 inh = growth inhibitors of TIM10 yeast strain; AID 463195; inhibition, % at 10 µM; S. cerevisiae TIM10 strain growth, BacTiter-Glo luminescence, 24 h; 330,000 tested, 1.4% active;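 active means inhibition of 40% or more at the single tested concentration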;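 further: wild-type TIM10 isogenic control strain grown at permissive 25 °C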
# tim23-1 inh = growth inhibitors of tim23-1 mutant yeast. S. cerevisiae tim23-1 growth, BacTiter-Glo luminescence, 24 h. inhibition, % at 20 µM. 330,000 tested, 1.3% active. AID 463212;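 active means growth inhibition of the mutant yeast at or above 50%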;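 further: temperature-sensitive mutant grown at 25 °C; plate controls were DMSO-treated mutant yeast for no effect and medium wells lacking yeast for full effect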
# V-ATPase pHluor = yeast V-ATPase proton transport regulation by pHLuorin. response, % at 10 µM. S. cerevisiae, pHLuorin cytosolic pH fluorescence. 350,000 tested, 0.37% active; in the data active means response mostly above about 7.3%, no sharp cut-off; inactive means mostly below about 5.4%; further: actives read high
# tim10-1 inh = inhibits growth of tim10-1 mutant yeast; inhibition, % at 20 µM; 330,000 tested, 2.2% active; S. cerevisiae tim10-1 ts strain growth, BacTiter-Glo, 24 h;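 active means inhibition of at least 40%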;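 further: mutant grown at 25 °C; 0% = DMSO wells with yeast and 100% = wells holding no yeast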
# NLRP3 yeast inh = blocks the NALP3 inflammasome reconstituted in yeast | Yeast reconstituted NLRP3/ASC/caspase-1, beta-gal luminescence, 24 h | inhibition, % at 10 µM | 330,000 tested, 0.39% active | AID 2825;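 active means inhibition of 50% or more; inactive means inhibition below 50%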;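 further: plate controls were induced DMSO wells for no effect and uninduced yeast grown without galactose for full effect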
# NALP1 yeast inh = inhibitors of NALP1 inflammasome in yeast; S. cerevisiae NALP1/ASC/caspase-1 growth, X-gal OD620, 72 h; 280,000 tested, 0.61% active; inhibition, % at 10 µM; in the data active means inhibition mostly above about 24%, no sharp cut-off; inactive means mostly below about 32%
# TIM10 conf = confirmation of TIM10 yeast growth inhibitors; 4,600 tested, 63% active; inhibition, % at 10 µM; AID 463215; shares compounds with TIM10 inh; S. cerevisiae tim10 strain growth, BacTiter-Glo luminescence, 24 h;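 active means inhibition of yeast growth at or above a set limit in either of two replicates at 10 µM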;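 further: this counterscreen used the strain with wild-type TIM10; 0% = yeast with DMSO and 100% = medium wells lacking yeast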
# * hit, by the source's call; . = no result shown. Only some compounds are listed: those with a hit (about 4.2% of all), similar ones and a draw of the others.
SMILES,TIM10 inh,tim23-1 inh,V-ATPase pHluor,tim10-1 inh,NLRP3 yeast inh,NALP1 yeast inh,TIM10 conf
COC(=O)C1=C(N)Oc2cc(N(C)C)ccc2C1c1ccccc1OC (stereo not drawn),42*,21,1,29,3,26,-1
O=C(Nc1ccccc1Cl)C1C(c2ccccc2)C1(Cl)Cl (stereo not drawn),5,40,5,23,38,20,.
CCNc1ccc(Br)cc(C(=O)/C=C/c2ccccc2Cl)c1=O,45*,27,-2,39,5,.,17
O=C(c1ccc([N+](=O)[O-])s1)N1CCc2ccccc2C1,45*,40,-1,34,34,3,22
Cc1cc(C)cc(CSc2ccc(S(=O)(=O)N3CCCC3)cn2)c1,-14,1,1,-12,35,.,.
CC1(C)Cc2c(C#N)c(N3CCN(C(=O)c4ccco4)CC3)nc(Cc3ccccc3)c2CO1,42*,18,-4,28,16,-2,5
N/C(=N\OC(=O)c1ccco1)c1cccnc1,-7,8,0,-8,24,-4,.
O=S1(=O)C=C(Oc2ccc3ccccc3c2)c2ccccc21,42*,38,6,28,25,-20,42*
COc1ccc(CNC(=O)c2nccnc2CO)cc1,6,6,-4,-5,7,12,.
Cc1ccc(Cl)cc1N1CCN(C(=O)c2ccc3nc[nH]c3c2)CC1,48*,40,1,31,13,32,37*
FC(F)Oc1ccc(NC(=S)NCc2ccccc2)cc1Cl,50*,24,-3,31,8,-12,33*
Cc1cccc(NC(=S)NN(Cc2ccccc2)c2ccccc2)c1C,43*,16,1,30,8,8,-21
CCOC(=O)C1=C(C)Nc2nc(SCC)nn2C1c1ccc(OC)cc1 (stereo not drawn),12,-10,-1,15,8,16,.
Cc1ccc(NS(=O)(=O)c2ccc(NC(=O)c3ccc(Br)o3)cc2)c(C)c1,42*,17,-5,26,13,34,2
Cc1noc(NS(=O)(=O)c2ccc(NC(=O)c3cc(F)c(F)c(F)c3F)cc2)c1C,0,2,-4,-7,5,.,.
CCCc1nc2cc3c(cc2[nH]1)n(C)c(=O)n3C,-6,-1,1,-9,12,8,.
C=CCn1c2ccccc2c2n[nH]c(=S)nc21,-17,8,0,-1,8,9,.
Cc1noc(C)c1S(=O)(=O)Nc1ccc2c(c1)CC(=O)N([C@H](C)CO)C[C@H](C)[C@@H](CN(C)CC1CC1)O2,-3,16,0,9,5,.,.
COc1cc(NC(=O)c2ccccc2)cc(OC)c1,68*,43,3,23,47,7,46*
COC(=O)C1=C(C)N(c2ccccc2)C(=S)NC1c1ccccc1C(F)(F)F (stereo not drawn),50*,36,-1,37,4,6,16
COc1ccc(CNC(=S)NC(C)CCc2ccccc2)cc1 (stereo not drawn),53*,10,-1,32,21,13,21
O=C(NCCCc1ccccc1)c1ccc(F)cc1,-3,14,-3,2,22,24,.
Cc1cccc(NC(=S)N/N=C/c2cccc(O)c2)c1C,31,14,0,24,-1,-9,.
CCCn1c(O)c(/C=C2\C=NN=C2c2ccccc2)sc1=S,42*,8,-1,39,12,24,24
Cc1ccc(S(=O)(=O)N2CCc3ccccc3C2CN2C(=O)c3ccccc3C2=O)cc1 (stereo not drawn),43*,30,-3,23,9,26,29
COC(=O)c1ccccc1NC=C1C(=O)OC2(CCCCC2)OC1=O,5,4,5,31,-1,13,.
Cc1ccc(S(=O)(=O)CCC(=O)OCC(=O)N2CCN(S(=O)(=O)c3ccccc3)CC2)cc1,0,-7,1,-1,7,.,.
CCOC(=O)[C@H]1[C@H]2COc3ccc(Br)cc3[C@@H]2N2C(=O)CN(Cc3ccco3)C(=O)[C@@]12C,4,21,0,18,-3,.,.
Cc1ccc(-n2nnc3c(=O)oc4ccccc4c32)cc1,77*,47,-1,12,3,-5,91*
COc1ccc(CN2CCC(Oc3cc(C(=O)NC4CC4)ccc3OC)CC2)c(O)c1,83*,0,-1,-10,-6,2,0

# Assay outcomes deposited in PubChem BioAssay by several laboratories.
